Values joined by “and” are separate entries in the source; they are usually repeats but may differ in a detail not shown here. Equal values may be shown once. Results filed as inconclusive are left out. More than one record can exist for a structure, and the calls need not agree. Active and inactive are the calls of the source. Unless noted, calls follow the shape of the dose curve; as a rule, active = well fitted curve in the direction sought with a large enough effect in the repeat runs; inconclusive = weak or mixed curves; inactive = no such curve, though single readings can be large; an effect the other way counts as inactive or inconclusive. Starred links: 1 amine or outer side, 2 acyl side, 3 side chain; linkers in the order of their positions; H or OH if unused. Positions of bridges follow the written chain, without caps; N, C: chain ends. Non-standard residues stand in square brackets, D forms with d. Residues, ends and D or L forms follow the SMILES beside them. Chains are numbered I, II in the order given. Actinocin(9to1) = Cc1c2oc3c(C)ccc(C(=O)[*:1])c3nc-2c(C(=O)[*:2])c(N)c1=O; NMeV = CN[C@H](C(=O)O)C(C)C; Sar = CNCC(=O)O
Legend:
[1] = target: Luciferin 4-monooxygenase (Photinus pyralis) (UniProt P08659); experiment: qHTS assay to identify small molecule inhibitors of firefly luciferase (AID 1224835); also: nearly all actives have a fitted effect of over 25% in size; also: potency is read from the fitted curve at half-maximal effect; as to activity change, negative = inhibition: series mostly up to about 120 µM
Chain of Luciferin 4-monooxygenase (Photinus pyralis) (P08659 whole entry, looked up): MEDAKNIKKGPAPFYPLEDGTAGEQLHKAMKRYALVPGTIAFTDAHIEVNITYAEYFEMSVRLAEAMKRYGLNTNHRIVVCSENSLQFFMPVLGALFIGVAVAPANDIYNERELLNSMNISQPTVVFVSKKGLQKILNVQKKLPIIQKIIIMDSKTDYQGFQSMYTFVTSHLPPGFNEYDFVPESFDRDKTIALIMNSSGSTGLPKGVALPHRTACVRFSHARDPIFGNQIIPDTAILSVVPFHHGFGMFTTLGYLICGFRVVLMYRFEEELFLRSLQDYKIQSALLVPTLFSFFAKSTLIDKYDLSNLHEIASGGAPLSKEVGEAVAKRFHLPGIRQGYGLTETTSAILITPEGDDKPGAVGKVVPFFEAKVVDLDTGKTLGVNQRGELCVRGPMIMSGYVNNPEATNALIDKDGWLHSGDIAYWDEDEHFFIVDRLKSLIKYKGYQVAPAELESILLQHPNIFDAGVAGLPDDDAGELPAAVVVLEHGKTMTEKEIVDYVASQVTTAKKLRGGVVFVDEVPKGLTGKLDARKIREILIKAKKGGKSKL
Outline: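 Inhibition of purified Photinus luciferase is measured by luminescence. Substrate levels (D-luciferin, ATP) sit at their KM values. Each compound is tested in a concentration series.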

[2] = qHTS assay to identify small molecule agonists of the constitutive androstane receptor (CAR) signaling pathway - cell viability counter screen (AID 1224836); also: nearly all actives have a fitted effect of over 45% in size; also: potency is read from the fitted curve at half-maximal effect; as to viability change, negative = cytotoxic: series mostly up to about 92 µM
Outline: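 23 h treatment, 37 C, 5% CO2. Cell line: HepG2 stably expressing hCAR with a CYP2B6-2.2kb construct. Co-treatment: PK11195, 0.75 uM final. Read-out: CellTiter-Fluor fluorescence intensity.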

[3] = qHTS assay to identify small molecule antagonists of the constitutive androstane receptor (CAR) signaling pathway - cell viability counter screen (AID 1224837); also: nearly all actives have a fitted effect of over 45% in size; also: potency is read from the fitted curve at half-maximal effect; as to activity change, negative = cytotoxicity: series mostly up to about 92 µM
Outline: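 Using CellTiter-Fluor, viability is scored in HepG2 cells stably carrying hCAR and a 2.2kb CYP2B6 reporter after 23 hr compound exposure across 15 concentrations, with CITCO present at 50 nM.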

[4] = target: Nuclear receptor subfamily 1 group I member 3 (Homo sapiens) (UniProt Q14994); experiment: qHTS assay to identify small molecule antagonists of the constitutive androstane receptor (CAR) signaling pathway (AID 1224838);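 also: HepG2 cells stably expressing hCAR with CYP2B6 luciferase reporter stimulated by CITCO; nearly all actives have a fitted effect of over 40% in size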; also: potency is read from the fitted curve at half-maximal effect
Chain of Nuclear receptor subfamily 1 group I member 3 (Homo sapiens) (Q14994 whole entry, looked up): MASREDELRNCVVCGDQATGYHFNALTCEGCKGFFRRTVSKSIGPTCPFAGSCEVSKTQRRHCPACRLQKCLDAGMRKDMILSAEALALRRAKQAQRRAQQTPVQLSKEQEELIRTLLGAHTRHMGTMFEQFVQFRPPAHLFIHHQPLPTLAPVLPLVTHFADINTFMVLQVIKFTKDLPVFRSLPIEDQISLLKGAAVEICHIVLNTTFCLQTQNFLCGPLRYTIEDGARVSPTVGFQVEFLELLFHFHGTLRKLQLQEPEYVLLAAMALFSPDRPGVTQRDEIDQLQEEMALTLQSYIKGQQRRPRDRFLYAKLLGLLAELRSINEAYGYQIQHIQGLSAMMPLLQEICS
Outline: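 Reporter luminescence was quantified after 24 h exposure of hCAR/CYP2B6-2.2kb double-stable HepG2 cells to compounds at 15 concentrations in the presence of 50 nM CITCO final.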

[5] = qHTS assay to identify small molecule antagonists of the estrogen related receptor signaling pathway with the pleiotropic PPARgamma coactivator (PGC) from Tox21 10K library - cell viability counter screen (AID 1224840; active = well fitted cell-killing curve with a large enough effect in the repeat runs, not every such curve was filed as active; also: nearly all actives have a fitted effect of over 40% in size; also: potency is read from the fitted curve at half-maximal effect)
Outline: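 Here the PGC/ERR cells serve as a cytotoxicity control: they are exposed to compounds for 17.5 hours at 37 C, and live-cell signal is quantified using CellTiter-Fluor fluorescence.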

[6] = qHTS assay to identify small molecule agonists of the hypoxia (HIF-1) signaling pathway - cell viability counter screen (AID 1224844; calls by dose curve; also: nearly all actives have a fitted effect of over 50% in size; also: potency is read from the fitted curve at half-maximal effect)
Outline: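 Multiplexed with the HRE beta-lactamase assay, this viability read used CellTiter-Glo luminescence (30 min, RT) on HRE-bla ME-180 cells treated 17 hrs with compounds in 0.5% dialyzed FBS medium.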

[7] = qHTS assay to identify small molecule antagonists of the estrogen related receptor signaling pathway with the pleiotropic PPARgamma coactivator (PGC) from Tox21 10K library (AID 1224841; call rule not given here; also: actives are mostly falling curves and most rising ones were filed inactive; nearly all actives have a fitted effect of over 50% in size; also: potency is read from the fitted curve at half-maximal effect; as to activity, negative = inhibition: series mostly up to about 92 µM)
Outline: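 Each well held 2,000 PGC/ERR cells, pre-incubated six hours (37 C, 5% CO2). Test substances in DMSO were added by pin tool and left for 18 h at 37 C before luciferase detection by One-Glo.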

[8] = qHTS assay to identify small molecule agonists of the estrogen related receptor signaling pathway with the pleiotropic PPARgamma coactivator (PGC) from Tox21 10K library (AID 1224842); also: nearly all actives have a fitted effect of over 15% in size
Outline: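 Luminescence from One-Glo (30 min, room temperature) measured after PGC/ERR cells had 18 h at 37 C with pinned compound (23 nL in DMSO). Cells had been seeded at 2,000 per well and pre-incubated 6 h.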

[9] = target: Nuclear receptor subfamily 1 group I member 3 (Homo sapiens) (UniProt Q14994); experiment: qHTS assay to identify small molecule agonists of the constitutive androstane receptor (CAR) signaling pathway (AID 1224839); also: nearly all actives have a fitted effect of over 15% in size; also: potency is read from the fitted curve at half-maximal effect;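 as to activation: HepG2 cells stably carrying human CAR and a CYP2B6 luciferase reporter; series mostly up to about 92 µM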
Outline: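 Compounds tested at 15 concentrations on HepG2 cells stably harbouring hCAR and CYP2B6-2.2kb reporter constructs, co-treated with PK11195 (0.75 uM final), 24 h at 37 C; luminescent reporter signal quantified.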

[10] = target: Thyrotropin receptor (Homo sapiens) (UniProt P16473); experiment: qHTS assay to identify small molecule agonists of the thyroid stimulating hormone receptor (TSHR) signaling pathway (AID 1224843; calls by dose curve; also: nearly all actives have a fitted effect of over 45% in size)
Chain of Thyrotropin receptor (Homo sapiens) (P16473 whole entry, looked up): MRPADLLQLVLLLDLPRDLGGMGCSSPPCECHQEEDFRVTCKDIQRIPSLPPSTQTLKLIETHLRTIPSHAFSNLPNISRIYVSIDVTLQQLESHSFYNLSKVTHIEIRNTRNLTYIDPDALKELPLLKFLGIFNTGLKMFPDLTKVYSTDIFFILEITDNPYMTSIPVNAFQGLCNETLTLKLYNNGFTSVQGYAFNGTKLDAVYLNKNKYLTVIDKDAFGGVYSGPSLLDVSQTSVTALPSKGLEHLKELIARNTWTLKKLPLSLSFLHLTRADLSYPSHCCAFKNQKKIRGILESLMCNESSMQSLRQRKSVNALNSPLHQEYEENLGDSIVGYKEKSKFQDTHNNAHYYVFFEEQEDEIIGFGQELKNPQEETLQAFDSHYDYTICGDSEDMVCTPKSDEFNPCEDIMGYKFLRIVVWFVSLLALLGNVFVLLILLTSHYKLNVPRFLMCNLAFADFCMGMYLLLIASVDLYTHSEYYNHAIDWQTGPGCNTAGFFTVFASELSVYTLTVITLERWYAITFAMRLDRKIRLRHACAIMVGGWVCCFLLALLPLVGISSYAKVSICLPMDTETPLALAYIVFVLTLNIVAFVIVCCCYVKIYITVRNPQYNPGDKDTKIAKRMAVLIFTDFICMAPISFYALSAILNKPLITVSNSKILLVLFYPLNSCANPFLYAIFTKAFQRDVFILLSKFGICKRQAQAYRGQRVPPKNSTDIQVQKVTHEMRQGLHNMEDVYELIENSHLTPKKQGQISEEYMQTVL
Outline: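 HEK293 cells stably bearing the thyrotropin receptor were plated at 800 cells/well and challenged with compound (30 min, RT). Accumulated cAMP was quantified via cAMP-d2 competing for cryptate-tagged antibody.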
% is scaled to controls: 0 for no effect and ±100 for the full control effect.

Cc1c2oc3c(C)ccc(C(=O)N[C@@H]4C(=O)N[C@H](C(C)C)C(=O)N5CCC[C@H]5C(=O)N(C)CC(=O)N(C)[C@@H](C(C)C)C(=O)O[C@@H]4C)c3nc-2c(C(=O)N[C@@H]2C(=O)N[C@H](C(C)C)C(=O)N3CCC[C@H]3C(=O)N(C)CC(=O)N(C)[C@@H](C(C)C)C(=O)O[C@@H]2C)c(N)c1=O (I: T[dV]P[Sar][NMeV] / II: T[dV]P[Sar][NMeV]; ester I:1-I:C, II:1-II:C; linker I:N-II:N via Actinocin(9to1))
inactive: Potency [1] | Potency [6]
active: Potency [2] 13.3 nM | Potency [3] 7.5 nM and 33.5 nM | Potency [4] 1 nM | Potency [5] 266 nM

C[N+]1([O-])CCOCC1
inactive: Potency [1] | Potency [2] | Potency [3] | Potency [4] | Potency [5] | Potency [7] | Potency [8] | Potency [6]

CC(C)(C)c1cc(C(C)(C)C)c(O)c(C(C)(C)C)c1
inactive: Potency [1] | Potency [2] | Potency [3] | Potency [5]
active: Potency [9] 12.2 µM

CCN(CC)C(=S)SSC(=S)N(CC)CC
active: Potency [1] 8.94 µM and 6.48 µM and 8.71 µM | Potency [2] 273 nM and 157 nM and 422 nM | Potency [3] 273 nM and 249 nM and 211 nM | Potency [4] 273 nM and 78.8 nM and 298 nM | Potency [5] 193 nM and 44.3 nM and 266 nM | Potency [7] 243 nM and 366 nM
355 nM (active) and inactive: Potency [6]
inactive: Potency [8]

COc1nc(C)nc(Cl)c1NC1=NCCN1
inactive: Potency [1] | Potency [2] | Potency [3] | Potency [5] | Potency [10] | Potency [6]

CCC(=O)/C=C/C1C(C)=CCCC1(C)C (stereo not given)
inactive: Potency [1] | Potency [2] | Potency [3] | Potency [5] | Potency [10] | Potency [6]

NCCO
inactive: Potency [1] | Potency [2] | Potency [3] | Potency [5] | Potency [10] | Potency [6]

CC1COc2c(N3CCN(C)CC3)c(F)cc3c(=O)c(C(=O)O)cn1c23 (stereo not given)
inactive: Potency [1] | Potency [2] | Potency [3] | Potency [5] | Potency [10] | Potency [6]

O=C1Nc2ccccc2C1(c1ccc(O)cc1)c1ccc(O)cc1
inactive: Potency [1] | Potency [2] | Potency [3] | Potency [5]

CCCCCCCCCCCCCCCCCl
inactive: activity change, negative = inhibition [1] 0.302% [at 23.6 µM] | activity change, negative = cytotoxicity [3] -1.23% [at 19 µM] | activity, negative = inhibition [4] -1.8% [at 19 µM] | activation [9] -1.81% [at 19 µM] | viability change, negative = cytotoxic [5] 6.02% [at 19 µM] | activity, negative = inhibition [7] 65% [at 19 µM] | activation [8] 5.12% [at 19 µM] | activation [10] 0.927% [at 19 µM] | activity change, negative = cytotoxicity [6] 8.74% [at 15.8 µM]

CC[C@]1(O)C[C@@H]2CN(CCc3c([nH]c4ccccc34)[C@@](C(=O)OC)(c3cc4c(cc3OC)N(C)[C@H]3[C@@](O)(C(=O)OC)[C@H](OC(C)=O)[C@]5(CC)C=CCN6CC[C@]43[C@@H]65)C2)C1
inactive: Potency [1] | Potency [5] | Potency [8] | Potency [6]
active: Potency [2] 1.19 µM and 2.98 µM | Potency [3] 2.66 µM and 4.22 µM

C=C(C)C(=O)O
inactive: Potency [1] | Potency [2] | Potency [3] | Potency [5] | Potency [6]

COC(=O)c1cccc(C(=O)OC)c1
inactive: Potency [1] | Potency [2] | Potency [3] | Potency [4] | Potency [5] | Potency [6]

CC(C(O)c1ccc(O)cc1)N1CCC(Cc2ccccc2)CC1 (stereo not given)
inactive: Potency [1] | Potency [2] | Potency [3] | Potency [5] | Potency [7] | Potency [8] | Potency [6]

Cc1cc(C(C)(C)C)c(O)c(C(C)(C)C)c1
inactive: Potency [1] | Potency [2] | Potency [3] | Potency [4] | Potency [5] | Potency [6]

COc1cc(C(=S)N2CCOCC2)ccc1O
inactive: Potency [1] | Potency [2] | Potency [3] | Potency [4] | Potency [5] | Potency [7] | Potency [8] | Potency [6]

CC(C)C(=O)c1c(C(C)C)nn2ccccc12
active: Potency [9] 23.7 µM
inactive: Potency [1] | Potency [3] | Potency [4] | Potency [5] | Potency [7] | Potency [8] | Potency [6]

OCCN1CCNCC1
inactive: Potency [1] | Potency [3] | Potency [4] | Potency [9] | Potency [5] | Potency [7] | Potency [8] | Potency [10] | Potency [6]

CCCCC(CC)COC(=O)CC(C(=O)OCC(CC)CCCC)S(=O)(=O)O (stereo not given)
active: Potency [6] 26.5 µM and 21.9 µM
inactive: Potency [1] | Potency [3] | Potency [4] | Potency [9] | Potency [5]

Reference: PubChem BioAssay (Tox21)
